Values joined by “and” are separate entries in the source; they are usually repeats but may differ in a detail not shown here. Equal values may be shown once. Inconclusive results are not listed. Active and inactive are the calls of the source. How the source made its calls, unless noted: active means hit-call score of the fitted dose curve at least 0.9, where 1 is the maximum; inactive means score below 0.9.

For test [1], the target named is rat Thyrotropin Releasing Hormone Receptor (TRH), Trhr (gene 25570) (UniProt Q01717). Nature of the test: NVS_GPCR_rTRH: NovaScreen (NVS) G Protein-Coupled Receptor Assay for rat Thyrotropin Releasing Hormone Receptor (TRH) (AID 2283329; active means hit-call score of the fitted dose curve at least 0.9, where 1 is the maximum;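 further: hit means lower bound tracer signal versus DMSO baseline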). The method in brief:
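Competitive radioligand binding on rat forebrain membrane preparations, with filtration and scintillation readout after 4 h. Primary testing in duplicate at 25 uM; actives confirmed in concentration-response. DMSO defined baseline.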

Test [2] concerns the target human Peripheral-type Benzodiazepine Receptor (PBR), TSPO (gene 706) (UniProt P30536). Nature of the test: NVS_MP_hPBR: NovaScreen (NVS) Membrane Protein Assay for human Peripheral-type Benzodiazepine Receptor (PBR) (AID 2283331; active means hit-call score of the fitted dose curve at least 0.9, where 1 is the maximum;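 further: hits reduce radioligand binding relative to DMSO baseline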). In a few lines: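 Cell-free binding to human colonic membrane preparations measured by filter-based scintillation counting after 1 h. Compounds first run at 25 uM in duplicate, then concentration series for actives; signal loss against DMSO baseline.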

Test [3] is described as follows: CEETOX_H295R_MTT_cell_viability: Viability Assessment in the CeeTox HT-H295R MTT Assay (AID 2283718).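 On AC50: curve fitted both ways so AC50 may mark viability loss or gain.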 In a few lines:
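MTT reduction (0.5 mg/ml, 4 h at 37 C; absorbance at 570 and 650 nm) gave viability as background-corrected percent change versus controls. H295R cells had 48 h forskolin (10 uM) prestimulation, then 48 h chemical exposure at 0.1% DMSO.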

Test [4] is described as follows: BSK_BT_PBMCCytotoxicity: PBMC Cytotoxicity Assessment in the BioMAP Diversity Plus: BT Assay (AID 2284225).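 Further: PBMC viability measured by Alamar Blue dye reduction fluorescence.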 The note with it: primary human B cells with PBMC. The method in brief: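 Viability by Alamar Blue reduction (6 h, ex/em 546/580 nm) after 90 h culture of SEB/TSST-1-activated PBMC (20 ng/mL each) given compound 1 h before activation. DMSO served as baseline for curve fitting.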

Read-out in test [5]: Secreted IgG (sIgG), gene 3500
Nature of the test: BSK_BT_sIgG: BioMAP Diversity Plus: BT Assay for Secreted IgG (sIgG) Biomarker Activity (AID 2284226). The note with it: primary human B cells with PBMC. In a few lines:
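ELISA quantitation of secreted IgG from human B cells co-cultured with PBMC, sampled 24 h post-dosing. Values fitted relative to DMSO vehicle as baseline, positive fitting direction.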

Read-out in test [6]: Tumor necrosis factor (Homo sapiens) (UniProt P01375)
The test can be described thus: BSK_BT_xTNFa: BioMAP Diversity Plus: BT Assay for Tumor necrosis factor alpha (TNF-alpha) Biomarker Activity (AID 2284230). The note with it: primary human B cells with PBMC. The method in brief: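 Read-out: Luminex xMAP quantitation of secreted TNF-alpha from a B cell/PBMC co-culture 24 h after compound addition. Signal analysed relative to DMSO vehicle, positive fitting direction.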

Read-out in test [7]: Vascular cell adhesion molecule 1 (VCAM1), VCAM1 (gene 7412)
The test can be described thus: BSK_MyoF_VCAM1: BioMAP Diversity Plus: MyoF Assay for Vascular cell adhesion molecule 1 (VCAM1) Biomarker Activity (AID 2284231). Conditions: primary human lung fibroblasts. In a few lines:
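Primary human lung fibroblasts were dosed with test chemical for 24 h, then cell-surface VCAM-1 was measured by ELISA. Activity was fitted in the positive direction against DMSO as negative control and baseline.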

Read-out in test [8]: Collagen I, COL1A1 (gene 1277)
Nature of the test: BSK_MyoF_CollagenI: BioMAP Diversity Plus: MyoF Assay for Collagen I Biomarker Activity (AID 2284238). The note with it: primary human lung fibroblasts. In a few lines:
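Human lung fibroblasts were exposed to test chemical for 24 h, then Collagen I was quantified by ELISA. Activity was fitted in the increasing direction against DMSO as the negative control and baseline.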

Read-out in test [9]: Actin alpha 1 (ACTA1), ACTA1 (gene 58)
The test can be described thus: BSK_MyoF_ACTA1: BioMAP Diversity Plus: MyoF Assay for Actin alpha 1 (ACTA1) Biomarker Activity (AID 2284244). Conditions: primary human lung fibroblasts. The method in brief:
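alpha-SMA levels read by ELISA against DMSO baseline, 24 h post-dose, in primary human lung fibroblasts. Parallel cultures stained with 0.1% SRB after 10% TCA fixation (560 nm) to flag overt cytotoxicity.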

Read-out in test [10]: Basic fibroblast growth factor (bFGF), FGF2 (gene 2247)
The test can be described thus: BSK_MyoF_bFGF: BioMAP Diversity Plus: MyoF Assay for Basic fibroblast growth factor (bFGF) Biomarker Activity (AID 2284246). Conditions: primary human lung fibroblasts. In a few lines:
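bFGF was measured by ELISA in primary human lung fibroblasts 24 h after chemical addition. Signal was analysed as positive-direction change relative to DMSO baseline.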

Read-out in test [11]: Collagen IV, COL4A1 (gene 1282)
The test can be described thus: BSK_MyoF_CollagenIV: BioMAP Diversity Plus: MyoF Assay for Collagen IV Biomarker Activity (AID 2284247). The note with it: primary human lung fibroblasts. In a few lines: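 Collagen IV quantified by ELISA in human lung fibroblast cultures 24 h after chemical treatment, with DMSO as baseline. Parallel SRB staining (0.1% SRB after TCA fixation, 560 nm) flags overt cytotoxicity.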

Read-out in test [12]: Plasminogen activator inhibitor-1 (PAI1), SERPINE1 (gene 5054)
The test can be described thus: BSK_MyoF_PAI1: BioMAP Diversity Plus: MyoF Assay for Plasminogen activator inhibitor-1 (PAI1) Biomarker Activity (AID 2284256).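 On outcome: PAI-1 protein level measured by ELISA in fibroblast cultures; PAI-1 read 24 h after compound addition.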 Conditions: primary human lung fibroblasts. In a few lines:
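ELISA read-out of PAI-1 from primary human lung fibroblast cultures 24 h after dosing; gain-of-signal fit versus DMSO control.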

Read-out in test [13]: Interleukin-8 (IL8), CXCL8 (gene 3576)
Nature of the test: BSK_MyoF_IL8: BioMAP Diversity Plus: MyoF Assay for Interleukin-8 (IL8) Biomarker Activity (AID 2284261). The note with it: primary human lung fibroblasts. The method in brief:
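ELISA read-out of IL-8 from primary human lung fibroblasts, 24 h post-dose; positive-direction curve fitting relative to DMSO vehicle baseline.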

The nature of test [14]: BSK_MyoF_SRB: Viability Assessment in the BioMAP Diversity Plus: MyoF Assay (AID 2284267).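 Further: total protein by SRB absorbance in parallel cultures as cytotoxicity measure.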 Conditions: primary human lung fibroblasts. The method in brief:
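Cytotoxicity read-out: after 10% TCA fixation, parallel human lung fibroblast cultures were stained with 0.1% SRB at 24 h post-dosing and read at 560 nm; DMSO served as baseline.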

Read-out in test [15]: TIMP metallopeptidase inhibitor 1 (TIMP1), TIMP1 (gene 7076)
The test can be described thus: BSK_MyoF_TIMP1: BioMAP Diversity Plus: MyoF Assay for TIMP metallopeptidase inhibitor 1 (TIMP1) Biomarker Activity (AID 2284269). The note with it: primary human lung fibroblasts. In a few lines: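 ELISA read-out of TIMP-1 from primary human lung fibroblast cultures 24 h after compound dosing; gain of signal relative to DMSO vehicle baseline defines activity.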

Test [16] deals with Androgen receptor (Homo sapiens) (UniProt P10275). Nature of the test: ATG_AR_TRANS: Attagene TRANS-FACTORIAL HepG2 Assay for human Androgen Receptor (AR) (AID 2282973; active means hit-call score of the fitted dose curve at least 0.9, where 1 is the maximum). Conditions: HepG2 Attagene TRANS-FACTORIAL AR reporter transcription. In a few lines:
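HepG2 cells transiently transfected with multiplexed GAL4-UAS reporter units and chimeric NR-Gal4 fusion; 24 h compound exposure. Reporter mRNA measured by RT-PCR, 6-FAM labelling, HpaI digestion and capillary electrophoresis; gain-of-signal fitted relative to DMSO baseline.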

Test [17] concerns the target Glucocorticoid receptor (Homo sapiens) (UniProt P04150). Nature of the test: ATG_GR_TRANS: Attagene TRANS-FACTORIAL HepG2 Assay for human Glucocorticoid Receptor (GR) (AID 2282978; active means hit-call score of the fitted dose curve at least 0.9, where 1 is the maximum;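 further: activators score as hits since higher reporter transcript over DMSO is fitted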). Conditions: HepG2 Attagene TRANS GR reporter, mRNA transcription. The method in brief:
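HepG2 cells transiently transfected with multiplexed reporter units in which chimeric NR-GAL4 proteins drive GAL4-UAS reporters; 24 h compound exposure. Reporter mRNA measured by RT-PCR, 6-FAM labelling, HpaI digestion and capillary electrophoresis; gain-of-signal fitted versus DMSO.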

The target in test [18] is Retinoic acid receptor alpha (Homo sapiens) (UniProt P10276). Nature of the test: ATG_RARa_TRANS: Attagene TRANS-FACTORIAL HepG2 Assay for human Retinoic Acid Receptor alpha (RARa) (AID 2283005; active means hit-call score of the fitted dose curve at least 0.9, where 1 is the maximum). The method in brief:
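Reporter transcripts, measured by RT-PCR with fluorescent labeling and capillary electrophoresis after 24 h dosing, reflect activity of an exogenous human RARa–GAL4 fusion in transiently transfected HepG2. Fitted for increase relative to DMSO.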

For test [19], the target named is human Retinoic Acid Receptor beta (RARb), RARB (gene 5915) (UniProt P10826). The test can be described thus: ATG_RARb_TRANS: Attagene TRANS-FACTORIAL HepG2 Assay for human Retinoic Acid Receptor beta (AID 2283004; active means hit-call score of the fitted dose curve at least 0.9, where 1 is the maximum). In a few lines: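 HepG2 cells transiently transfected with multiplexed GAL4-UAS reporter units expressing chimeric NR–Gal4 fusions; 24 h compound exposure. Reporter mRNA quantified by RT-PCR, 6-FAM labelling, HpaI digestion and capillary electrophoresis; gain-of-signal fitted against DMSO baseline.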

In test [20] the target is human Retinoic Acid Receptor gamma (RARg), RARG (gene 5916) (UniProt P13631). Nature of the test: ATG_RARg_TRANS: Attagene TRANS-FACTORIAL HepG2 Assay for human Retinoic Acid Receptor gamma (RARg) (AID 2283009; active means hit-call score of the fitted dose curve at least 0.9, where 1 is the maximum). In a few lines:
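Transactivation of exogenous RARg-Gal4 fusion measured as reporter transcript induction after 24 h in transfected HepG2 cells. RNA reverse-transcribed, amplified, fluorescently labeled and resolved by capillary electrophoresis; increase relative to DMSO.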

Sequence of rat Thyrotropin Releasing Hormone Receptor (TRH), Trhr (gene 25570) (Q01717 whole entry, looked up): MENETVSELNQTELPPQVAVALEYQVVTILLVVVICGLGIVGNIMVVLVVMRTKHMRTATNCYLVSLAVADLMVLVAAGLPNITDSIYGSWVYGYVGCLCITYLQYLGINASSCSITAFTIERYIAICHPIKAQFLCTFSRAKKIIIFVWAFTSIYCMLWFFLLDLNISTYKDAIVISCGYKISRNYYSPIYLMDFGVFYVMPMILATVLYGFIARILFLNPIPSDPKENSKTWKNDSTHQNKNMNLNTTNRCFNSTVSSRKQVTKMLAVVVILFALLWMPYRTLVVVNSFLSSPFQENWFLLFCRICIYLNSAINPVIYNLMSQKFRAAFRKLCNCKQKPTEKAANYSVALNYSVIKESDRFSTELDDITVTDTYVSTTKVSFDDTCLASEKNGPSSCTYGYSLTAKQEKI
Sequence of Retinoic acid receptor alpha (Homo sapiens) (P10276 whole entry, looked up, the tested form may be a part): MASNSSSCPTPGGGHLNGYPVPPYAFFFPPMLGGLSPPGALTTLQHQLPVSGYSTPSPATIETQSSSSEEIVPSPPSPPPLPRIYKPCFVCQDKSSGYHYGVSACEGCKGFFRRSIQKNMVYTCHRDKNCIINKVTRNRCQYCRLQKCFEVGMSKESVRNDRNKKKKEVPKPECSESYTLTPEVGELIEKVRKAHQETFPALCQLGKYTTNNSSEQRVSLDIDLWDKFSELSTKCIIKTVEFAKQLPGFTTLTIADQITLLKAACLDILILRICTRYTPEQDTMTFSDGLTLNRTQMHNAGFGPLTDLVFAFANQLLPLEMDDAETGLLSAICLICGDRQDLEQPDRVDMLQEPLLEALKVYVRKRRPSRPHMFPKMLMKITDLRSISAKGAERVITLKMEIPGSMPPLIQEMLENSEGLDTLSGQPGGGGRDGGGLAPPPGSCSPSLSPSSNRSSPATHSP
Sequence of Glucocorticoid receptor (Homo sapiens) (P04150 whole entry, looked up, the tested form may be a part): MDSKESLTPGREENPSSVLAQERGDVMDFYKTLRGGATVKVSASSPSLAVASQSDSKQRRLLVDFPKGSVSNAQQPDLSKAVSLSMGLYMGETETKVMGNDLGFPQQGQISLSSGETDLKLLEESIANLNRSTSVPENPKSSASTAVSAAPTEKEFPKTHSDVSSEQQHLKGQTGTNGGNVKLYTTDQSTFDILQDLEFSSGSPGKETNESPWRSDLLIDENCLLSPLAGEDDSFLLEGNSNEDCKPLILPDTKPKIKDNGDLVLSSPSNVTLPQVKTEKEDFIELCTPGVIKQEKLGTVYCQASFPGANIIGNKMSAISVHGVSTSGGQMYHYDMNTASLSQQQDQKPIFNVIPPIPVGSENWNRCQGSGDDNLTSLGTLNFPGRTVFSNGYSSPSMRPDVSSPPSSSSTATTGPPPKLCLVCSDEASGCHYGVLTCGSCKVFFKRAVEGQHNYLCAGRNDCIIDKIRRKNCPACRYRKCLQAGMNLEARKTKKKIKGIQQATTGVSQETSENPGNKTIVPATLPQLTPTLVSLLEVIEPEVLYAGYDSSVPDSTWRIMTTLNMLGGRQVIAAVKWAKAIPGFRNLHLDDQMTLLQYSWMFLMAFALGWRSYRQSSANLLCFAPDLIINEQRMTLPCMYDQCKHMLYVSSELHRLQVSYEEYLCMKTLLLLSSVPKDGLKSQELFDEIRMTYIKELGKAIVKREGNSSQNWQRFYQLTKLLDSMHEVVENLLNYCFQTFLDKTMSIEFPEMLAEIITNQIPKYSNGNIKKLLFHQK
Sequence of human Peripheral-type Benzodiazepine Receptor (PBR), TSPO (gene 706) (P30536 whole entry, looked up): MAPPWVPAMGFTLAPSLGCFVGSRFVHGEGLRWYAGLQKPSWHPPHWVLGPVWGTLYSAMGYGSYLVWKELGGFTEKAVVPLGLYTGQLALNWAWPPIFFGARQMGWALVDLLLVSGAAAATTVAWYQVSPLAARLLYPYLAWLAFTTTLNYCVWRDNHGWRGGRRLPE
Sequence of Tumor necrosis factor (Homo sapiens) (P01375 whole entry, looked up): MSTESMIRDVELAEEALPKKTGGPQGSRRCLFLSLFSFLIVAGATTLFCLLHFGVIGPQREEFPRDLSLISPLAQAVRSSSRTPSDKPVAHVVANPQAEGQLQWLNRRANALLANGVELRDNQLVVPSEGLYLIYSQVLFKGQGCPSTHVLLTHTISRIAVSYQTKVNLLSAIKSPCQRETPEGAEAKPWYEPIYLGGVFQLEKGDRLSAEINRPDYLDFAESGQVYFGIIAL
Sequence of Androgen receptor (Homo sapiens) (P10275 whole entry, looked up, the tested form may be a part): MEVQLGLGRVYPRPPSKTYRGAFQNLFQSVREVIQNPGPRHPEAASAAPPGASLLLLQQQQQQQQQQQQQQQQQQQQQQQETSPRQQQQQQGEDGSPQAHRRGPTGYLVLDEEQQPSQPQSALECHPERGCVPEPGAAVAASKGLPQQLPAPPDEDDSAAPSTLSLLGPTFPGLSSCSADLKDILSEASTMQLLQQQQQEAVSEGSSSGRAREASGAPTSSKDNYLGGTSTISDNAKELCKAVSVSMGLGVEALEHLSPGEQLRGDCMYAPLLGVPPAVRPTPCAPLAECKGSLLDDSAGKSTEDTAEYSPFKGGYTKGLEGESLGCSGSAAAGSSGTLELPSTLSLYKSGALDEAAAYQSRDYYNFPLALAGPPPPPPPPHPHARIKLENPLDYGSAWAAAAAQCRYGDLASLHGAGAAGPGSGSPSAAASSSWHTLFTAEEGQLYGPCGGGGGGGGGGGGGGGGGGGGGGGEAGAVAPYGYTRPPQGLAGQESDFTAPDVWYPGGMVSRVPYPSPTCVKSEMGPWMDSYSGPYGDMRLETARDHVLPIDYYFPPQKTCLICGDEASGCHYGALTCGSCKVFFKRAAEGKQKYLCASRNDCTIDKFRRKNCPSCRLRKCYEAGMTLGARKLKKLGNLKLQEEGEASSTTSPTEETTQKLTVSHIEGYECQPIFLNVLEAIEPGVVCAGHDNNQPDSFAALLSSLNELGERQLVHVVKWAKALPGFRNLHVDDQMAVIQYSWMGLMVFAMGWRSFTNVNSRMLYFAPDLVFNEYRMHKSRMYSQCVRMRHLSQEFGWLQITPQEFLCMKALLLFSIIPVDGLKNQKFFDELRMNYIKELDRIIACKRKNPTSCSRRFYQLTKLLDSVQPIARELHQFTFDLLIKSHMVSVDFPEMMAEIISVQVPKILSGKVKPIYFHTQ
Sequence of human Retinoic Acid Receptor beta (RARb), RARB (gene 5915) (P10826 whole entry, looked up, the tested form may be a part): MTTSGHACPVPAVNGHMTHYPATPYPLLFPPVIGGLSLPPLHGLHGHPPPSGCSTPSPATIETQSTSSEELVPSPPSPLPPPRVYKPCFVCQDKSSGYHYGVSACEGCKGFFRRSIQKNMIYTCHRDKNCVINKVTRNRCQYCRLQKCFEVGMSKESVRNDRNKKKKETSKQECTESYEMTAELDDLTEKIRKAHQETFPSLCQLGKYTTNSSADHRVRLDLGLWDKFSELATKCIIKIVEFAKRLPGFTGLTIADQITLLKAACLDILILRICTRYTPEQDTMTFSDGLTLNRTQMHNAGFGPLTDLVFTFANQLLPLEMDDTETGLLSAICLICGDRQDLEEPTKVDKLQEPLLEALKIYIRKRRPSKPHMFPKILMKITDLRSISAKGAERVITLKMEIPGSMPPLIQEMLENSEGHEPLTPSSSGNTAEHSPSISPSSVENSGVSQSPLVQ
Sequence of human Retinoic Acid Receptor gamma (RARg), RARG (gene 5916) (P13631 whole entry, looked up, the tested form may be a part): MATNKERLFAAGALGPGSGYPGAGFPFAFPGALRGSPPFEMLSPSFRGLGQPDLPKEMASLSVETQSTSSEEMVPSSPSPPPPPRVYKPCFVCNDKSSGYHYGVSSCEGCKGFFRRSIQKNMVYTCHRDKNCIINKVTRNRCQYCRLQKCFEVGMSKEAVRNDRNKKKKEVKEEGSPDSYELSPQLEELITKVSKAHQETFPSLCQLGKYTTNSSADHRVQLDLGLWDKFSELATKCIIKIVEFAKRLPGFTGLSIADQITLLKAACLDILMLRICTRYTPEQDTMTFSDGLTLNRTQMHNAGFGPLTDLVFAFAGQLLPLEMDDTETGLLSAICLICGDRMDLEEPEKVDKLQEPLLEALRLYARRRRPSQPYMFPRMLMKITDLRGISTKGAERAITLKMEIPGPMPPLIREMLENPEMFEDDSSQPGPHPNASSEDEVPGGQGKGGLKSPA

`Cc1ccc(OP(=O)(Oc2ccc(C)cc2)Oc2ccc(C)cc2)cc1` (tested in a mixture with another compound): the compound was classed as inactive in test [1], in [3], in [6], in test [7], in test [10] and in [11]. For the same compound, the result in test [12], in test [14] and in test [15] was inactive. The AC50 (commonly the midpoint of the concentration-response curve, whichever way the signal moves) in [2] was 1.12 µM (active) and 1.76 µM (active); in test [4], 5.41 µM (active); in test [5], 13.5 µM (active); in [8], 32.6 µM (active); in test [9], 26.4 µM (active); in test [13], 10.2 µM (active).
As for `O=[N+]([O-])C=Cc1ccccc1`, the AC50 was 7.36 µM (active) in test [4]; 5.7 µM (active) in test [5]; 8.35 µM (active) in test [6]; 11.1 µM (active) in [7]; 14.2 µM (active) in test [8]; 12.3 µM (active) in [9]. Also, the concentration at half-maximal activity (AC50) in [10] is 11.9 µM (active); in test [11] it was 3.97 µM (active); in test [12], 12.3 µM (active); in test [13] it was 9.76 µM (active); in test [14] it was 20 µM (active); in test [15] it was 13.2 µM (active).
Take `c1cc(OCC2CO2)ccc1Cc1ccc(OCC2CO2)cc1` (configuration not stated): the outcome in test [16] and in test [17] was inactive.
In the case of `CC(=O)C=Cc1ccccc1`, in [1], the compound was classed as inactive.
Take `Clc1ccc(-c2ccccc2)cc1`: the outcome in test [4], in [5], in test [6], in test [7], in [8] and in test [9] was inactive. For the same compound, the result in test [10], in [11], in [13], in [14] and in [15] was inactive. Further, in [12], the AC50 was 0.121 µM (active).
Consider `C[N+](C)=CCl`, for which the compound was classed as inactive in test [17] and in test [18].
In the case of `CN(C)C(=O)C(c1ccccc1)c1ccccc1`, the compound was called inactive in [1].
`CC1CCC(=O)O1` (configuration not stated): in test [17], the compound was called inactive.
Take `O=C(CCN1CC1)OCC(CO)(COC(=O)CCN1CC1)COC(=O)CCN1CC1`: the result in test [17] was inactive.
Turning to `COC(=O)COc1ccc(Cl)cc1Cl`, the half-maximal activity concentration (AC50) in [2] is 14.9 µM (active).
With `O=C(NC(=O)c1c(F)cccc1F)Nc1ccc(Oc2ccc(C(F)(F)F)cc2Cl)cc1F`, the compound was called inactive in test [19], in [18], in [20] and in [3].
As to `Cc1ccc(C)c2ccccc12`, the call in test [16] was inactive.
In the case of `CN1C[C@H](C(=O)N[C@]2(C)O[C@@]3(O)[C@@H]4CCCN4C(=O)[C@H](Cc4ccccc4)N3C2=O)C=C2c3cccc4[nH]cc(c34)C[C@H]21`, in test [17], the compound was called inactive.
On to `N#CCCCl`, for which the compound was classed as inactive in test [18].
As to `C=CC(=O)OCCO`, in test [1], the outcome was inactive. Besides, the AC50 in test [3] was 26.7 µM (active).
As for `O=C=Nc1ccccc1`, the result in [18] and in test [3] was inactive.
For `Cc1cc(C)c(C2=C(OC(=O)CC(C)(C)C)C3(CCCC3)OC2=O)c(C)c1`, in [3], the AC50 was 93.1 µM (active).
`COC(C)(C)CCC[C@H](C)C/C=C/C(C)=C/C(=O)OC(C)C`: the compound was called inactive in test [16], in [8], in test [10], in test [11], in test [12] and in [13]. Also, the outcome in test [14] and in [15] was inactive. Further, the AC50 was 25 µM (active) in test [2]; 20 µM (active) in test [4]; 13.4 µM (active) in test [5]; 32.5 µM (active) in test [6]; 27.1 µM (active) in [7]; 30.9 µM (active) in [9].
Take `CCC(C)(C)O`: the compound was classed as inactive in [17].
Consider `CC(C)(C)C(=O)CCl`, for which the AC50 is 12.9 µM (active) in test [4], 8.03 µM (active) in test [5], 20 µM (active) in test [7] and 32.9 µM (active) in [12]. Also, the outcome in test [6], in test [8], in [9], in test [10], in [11] and in test [13] was inactive. Also, the result in [14] and in test [15] was inactive.

Source of the values: PubChem BioAssay (EPA / NIEHS).
